FUS suppressor: suppressors of FUS proteinopathy in yeast; Potency, µM (titrated, usually from 76.6 µM), hits mostly activators; AID 1347120; S. cerevisiae FUS-expressing, growth rescue, OD600, 24 h; actives 0.24% (n = 390,000);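 further: plate controls were DMSO vehicle for no effect and reference control for full effect; nearly all actives have a fitted effect of over 55% in size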
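Steps: raffinose overnight preculture; dilution to OD 0.005 in 2% galactose minimal medium; compound addition (concentration series); 24hr at 30C, 99% humidity; absorbance read at 600 nm.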
Abeta rescue: restores growth of yeast expressing A-beta42 peptide; actives 0.063% (n = 410,000); Potency, µM (doses to about 46.1 µM), hits mostly activators; yeast expressing A-beta42, growth rescue, OD600, 48 h; response scale: 0% DMSO, 100% iron-clioquinol control; AID 1347071; further: nearly all actives have a fitted effect of over 55% in size
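Yeast A-beta toxicity model in growth medium with pinned compounds, 48 h at 30 C; growth read as absorbance at 600 nm. Normalized to FeCl3/clioquinol equimolar mix (positive) and DMSO (negative).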
aSyn rescue: inhibitors of alpha-synuclein toxicity in yeast | Yeast expressing alpha-synuclein, growth rescue, BacTiter-Glo, 24 h | Potency, µM (doses to about 46.1 µM), inactives show at the highest dose growth rescue (activation), most hits filed as activators | actives 0.14% (n = 370,000); further: % of control where 0% means no effect; nearly all actives have a fitted effect of over 65% in size
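Galactose-induced alpha-syn yeast (OD600=0.02, raffinose-pregrown) + pinned cpd, 24 hr, 30 deg C; growth by BacTiter-Glo luminescence. Growth restoration scores as activation.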
TDP-43 yeast inh: TDP-43 toxicity inhibition in yeast. TDP-43 expressing yeast growth rescue, BacTiter-Glo, 24 h. Potency, µM (doses to about 46.1 µM), inactives show at the highest dose growth rescue (activation), most hits filed as activators. actives 1.8% (n = 410,000). AID 652104; further: % of control where 0% means no effect; nearly all actives have a fitted effect of over 50% in size
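Cell-based yeast growth screen: TDP-43 expression induced in galactose, inoculum OD600=0.02 after raffinose pregrowth to mid-log. Read-out BacTiter-Glo luminescence at 24 hr, 30 deg C; inhibition of toxicity seen as signal increase.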
Numbers without * were called inactive; i = inactive; ? = inconclusive; · = no result shown; [ ] = remark or other dose. This is a sample that favours compounds with a hit; in the whole collection about 2.1% have one here. The call rests on the fitted dose curve; in most records, active means well fitted curve in the direction sought with a large enough effect; inconclusive means small, poorly fitted or top-dose-only effect, or another doubt; inactive means no such curve, though single readings can be large; an effect the other way counts as inactive or inconclusive. Potency means the concentration at half of the fitted maximal effect.

SMILES	FUS suppressor	Abeta rescue	aSyn rescue	TDP-43 yeast inh
Cc1nc(Cl)sc1C(=O)Nc1cc(F)cc(F)c1	i	i	2.9%	11.2µM*
O=C(Nc1ccc([N+](=O)[O-])cc1)C1COc2ccccc2O1 (stereo unspecified)	i	8.91µM*	2.3%	?
CN(Cc1ccc(Cl)cc1)C(=O)CCl	i	i	-4.9%	15.8µM*
CCOC(=O)c1ccccc1NC(=O)Cn1c(=O)n(CCC(=O)N2CCc3ccccc3C2)c(=O)c2ccccc21	?	i	·	35.5µM*
CC1(Cc2cc(Cl)ccc2C(F)(F)F)C(=O)Nc2c(Cl)cccc21 (stereo unspecified)	i	i	0.4%	1.5%
Cc1nn(C)c2c1c(C(F)(F)F)cc(=O)n2C(C)C(=O)NCCc1ccc(Cl)cc1 (stereo unspecified)	i	i	·	7.1%
CCCCCN(CCCCC)c1ccc(/C=C/c2ccnc3ccccc23)cc1	·	·	-10.3%	·
COc1ccc(CN(CC#Cc2ccc(C)cc2)C(N)=NC(=O)CCc2ccccc2)c(OC)c1	i	·	·	·
OC(c1ccc(F)c(F)c1)c1nc(-c2cccs2)cs1 (stereo unspecified)	i	i	-0.4%	22.4µM*
COc1ccc(C#Cc2ccc3c(=O)c4ccccc4n(C)c3c2)cc1	i	i	-5.9%	?
COC1=C(Nc2ccc(C)cc2)C(=O)c2ccccc2C1=O	·	i	-16.1%	10µM*
O=C(COC(=O)c1ccc2c(c1[N+](=O)[O-])C(=O)c1ccccc1C2=O)NC1CC1	i	i	-45.5%	3.55µM*
NCC1OC(O[C@H]2[C@H](O)[C@@H](OC3C(O)C(N)CC(N)C3OC3OC(CO)C(O)C(O)C3N)O[C@@H]2CO)C(N)C(O)C1O (stereo partly specified)	·	·	-9.9%	·
COc1ccc(OCC(O)CNC(=O)c2ccc(Br)cc2)cc1 (stereo unspecified)	i	i	4.7%	26.9%
COc1cccc(CNC(=O)C2CCCN(c3ncccn3)C2)c1OC (stereo unspecified)	i	·	·	·
CN(C)c1ccc(/C=C/c2ccnc3c(N)cccc23)cc1	·	·	-9.1%	·
CCn1nc(C)c2c(-c3ccccc3)cc(=O)n(C(C)C(=O)Nc3cc(C)ccc3C)c21 (stereo unspecified)	i	i	·	4.1%
COCCN1CC(=O)N(c2cccc(C)c2C)C(c2ccc(Cl)cc2)C1=O (stereo unspecified)	i	i	5.0%	6.9%
CCn1c(SCC(=O)Nc2ccccc2-c2ccccc2)nnc1-c1ccc(Cl)cc1	i	·	·	·
Cc1onc(-c2ccccc2)c1C(=O)OCC(=O)c1ccc(F)cc1	i	i	0.3%	20µM*
O=C1CS(=O)(=O)C2(C(=O)N(Cc3ccccc3)c3ccccc32)N1c1ccc(F)c(Cl)c1 (stereo unspecified)	i	i	11.8%	20µM*
CCCCOc1ccc(C(=O)NCCc2ccccc2)cc1	i	i	-1.4%	15.4%
Cc1cccc(NC(=O)Cc2ccc(-c3ccccc3)cc2)n1	i	i	-6.5%	11.2µM*
Cc1nc2ccc(C(=O)N3CCN(C(=O)C(Cl)Cl)CC3)cc2n1C1CCCC1	i	·	·	·
COc1ccc(CNC(=O)COc2cc(O)c3c(c2)OC(C)(C)CC3=O)cc1	i	i	7.2%	11.2µM*
SMILES	FUS suppressor	Abeta rescue	aSyn rescue	TDP-43 yeast inh
NC(=O)c1oc2ccccc2c1NC(=O)CCc1ccccc1	i	i	1.2%	11.2µM*
CC(C)N(C(=O)[C@H]1CC(CC(=O)NCC23CC4CC(CC(C4)C2)C3)C(=O)N2CCc3c([nH]c4ccccc34)[C@]12C)C(C)C (stereo partly specified)	i	i	?	22.4µM*
C/C(=N/NS(=O)(=O)c1ccc(Cl)cc1)c1cccc(NC(=O)c2ccc(Cl)cc2Cl)c1	i	i	5.8%	12.6µM*
COc1ccc(Cl)cc1NC(=O)C1CC(c2ccccc2Cl)=NO1 (stereo unspecified)	i	i	-1.9%	9.1%
O=C(NCCc1csc(-c2ccccc2)n1)c1ccc(Br)o1	i	i	6.0%	22.4µM*
O=C(COC(=O)c1ccc2ncsc2c1)NC(=O)C1CCCCC1	·	·	24.4%	·
CC(C)(C)c1ccc(C(=O)Nc2cc(Cl)ccc2C(=O)O)cc1	i	·	·	·
Cc1cccc(C(=O)N[C@H]2CC[C@@]34CCCN3C(=O)CCC[C@H]4[C@H]2C)c1	i	·	·	·
C#CCNC(=O)C[C@H]1C(=O)N(CCc2ccc(Cl)cc2)C2=CCCC[C@@]21C(=O)OCC	i	·	·	·
COc1ccc(C(=O)O/N=C(\N)c2ccc(Br)cc2)cc1	i	i	-26.5%	2.51µM*
COc1ccc(/C=C2/C(=O)N(CC3CCCO3)C(=S)N2C)c(OC)c1 (stereo unspecified)	i	i	0.6%	-17.6%
CCOC(=O)c1cccc(NC(=O)Nc2c(C)n(C)n(-c3ccccc3)c2=O)c1	i	i	·	10.7%
Cc1ccc(S(=O)(=O)Cc2ccc(C(=O)N3CCN(c4cccc(C)c4C)CC3)o2)cc1	?	i	12.8%	22.4µM*
COCCNc1oc(COc2cccc(C)c2)nc1C#N	i	i	-4.1%	1.1%
COC(=O)C[C@H]1CC[C@@H]2[C@H](COc3ccc(NC(=O)C(C)C)cc3C(=O)N2C)O1	i	·	·	·
Cc1cc(C)c(Cn2cnc(-c3ccc([N+](=O)[O-])cc3)c2)c(C)c1	i	i	-4.0%	-10.5%
CN(C)c1cccc(NC(=O)c2cccc3c(-c4ccc(F)c(F)c4)coc23)c1	i	i	4.5%	14.1µM*
N#Cc1ccccc1OCC(=O)N1CCN(c2ccccc2F)CC1	i	i	·	22.4µM*
CCN(C(=O)C(NS(=O)(=O)c1ccc(Br)s1)c1ccccc1)c1ccc(C)c(C)c1 (stereo unspecified)	i	i	·	6.7%
COc1ccc(-n2c(SCC(=O)NCCCSC)nnc2-c2ccncc2)cc1	i	·	·	·
Cc1cc(=O)oc2c(C)c3occc3cc12	i	?	?	2.51µM*
CC(C)(C)NC(=S)Nc1ccc(Nc2ccccc2)cc1	i	?	-14.9%	10.4%
O=C(c1cc(COc2ccc(F)cc2Cl)on1)N1CCN(c2cnccn2)CC1	·	i	0.9%	31.6µM*
O=C(C1COc2ccccc2O1)N1CCN(c2nc3ccc(F)cc3s2)CC1 (stereo unspecified)	?	?	·	20µM*
COc1cccc(SCC2(O)CCN(C(=O)c3ccc(Cl)cc3)CC2)c1	i	?	-0.4%	22.4µM*
SMILES	FUS suppressor	Abeta rescue	aSyn rescue	TDP-43 yeast inh
COc1ccc(S(=O)(=O)N2CN(Cc3ccco3)c3nc4ccccc4nc32)cc1	5.62µM*	i	-1.6%	0.0%
CC1CC1C(=O)N1CCC(Oc2cccnc2)CC1 (stereo unspecified)	i	·	·	·
CN(C(=O)Cc1c(C(=O)O)n(C)c2ccccc12)c1ccc(Cl)cc1	i	i	2.9%	-23.4%
O=C1CC(c2ccc(Br)cc2)c2c(ccc3ccccc23)N1 (stereo unspecified)	i	i	·	35.5µM*
Cc1ccc(C(=O)Nc2ccc3ncccc3c2)cc1	i	i	-10.5%	-24.8%
O=C1c2ccccc2S(=O)(=O)c2cc(C(=O)N3CCN(c4ccccc4)CC3)ccc21	i	i	21.0%	17.8µM*
COc1cc(C(C)=O)ccc1OCC(=O)c1cc(C)n(C2CC2)c1C	i	i	5.2%	25.1µM*
CC(=O)Nc1ccc(NC(=O)c2nc(SCc3ccccc3F)ncc2Cl)cc1	·	·	31.6µM*	·
Cc1ccc(N2C(=O)c3cccc([N+](=O)[O-])c3C2=O)cc1C	i	i	10.9%	12.6µM*
COc1ccc(CNC(=O)c2c(C)oc3c2C(=O)c2ccccc2C3=O)cc1	i	i	2.7%	?
OC(c1ccccc1)(c1nc(-c2ccc3ccccc3c2)cs1)C(F)(F)F (stereo unspecified)	i	i	17.3%	-7.9%
